ATXN2 expr inh – reduces ATXN2 reporter expression in HEK-293 cells | HEK-293 ATXN2-luciferase reporter, luminescence, 24 h | 360,000 tested, 0.72% active | Potency, µM (top dose mostly 57 µM), hits mostly inhibitors; also: nearly all actives have a fitted effect of over 55% in size
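ATXN2-luciferase reporter cells (luciferase flanked by upstream and downstream ATXN2 gene portions) were treated 24 h at 37 °C with compounds at up to 57 uM. SteadyGlo luminescence gave expression; GF-AFC fluorescence gave viability.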
Nrf2 ARE act – Nrf2 pathway activation. AREc32 ARE-luciferase reporter (MCF7-derived line), luminescence, 24 h. Potency, µM (series often up to 46.1 µM), actives largely listed as activators. 410,000 tested, 0.31% active. AID 624171; also: nearly all actives have a fitted effect of over 65% in size
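AREc32 cells carrying an ARE-driven firefly luciferase, 1000 cells/well in OPTI-MEM with 5% FBS, dosed after overnight attachment and incubated 24 hr at 37 deg C. Steady-Glo luminescence read after 30 min at RT.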
Nrf2 inh – Nrf2 pathway inhibition | 360,000 tested, 2.1% active | A549 ARE-Fluc reporter, luciferase luminescence, 18-24 h | Potency, µM (series often up to 46 µM), usual class: inhibitors; also: nearly all actives have a fitted effect of over 60% in size
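Two sequential reads on A549 ARE_Fluc cells exposed to compound for 18-24 h: a CellTiter-Fluor fluorescence read for viability, then a luciferase luminescence read for Nrf2/ARE activity.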
S2 tox – reduces viability in counter-screen for ATXN expression inhibitors; S2 cells (HEK-293 line with an ATXN2-luciferase reporter) viability, CellTiter-Fluor protease fluorescence, 24 h; Potency, µM (series often up to 56.7 µM), actives largely listed as cytotoxic; 400,000 tested, 0.49% active; also: nearly all actives have a fitted effect of over 40% in size
A549 viability – kills or reduces viability of A549 cells in Nrf2 counter-screen; A549 ARE-Fluc cells, CellTiter-Fluor viability, 18-24 h; Potency, µM (top dose mostly 46 µM), most hits filed as inhibitors; 390,000 tested, 0.16% active; AID 504648
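Cytotoxicity counterscreen: CellTiter-Fluor fluorescence was measured in A549 ARE_Fluc cells after 18-24 h of compound exposure in a concentration series. The subsequent BugLite luminescent read reports ARE-luciferase activity.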
Hits are given with their value; i = inactive; ? = inconclusive; nt = not tested or not shown; ! = repeats disagree; [ ] = another dose, or the depositor's remark. Only some compounds are listed: those with a hit (about 2.9% of all), similar ones and a draw of the others. Calls follow the shape of the dose curve; as a rule, active = well fitted curve in the direction sought with a large enough effect; inconclusive = small, poorly fitted or top-dose-only effect, or another doubt; inactive = no such curve, though single readings can be large; an effect the other way counts as inactive or inconclusive.

SMILES	ATXN2 expr inh	Nrf2 ARE act	Nrf2 inh	S2 tox	A549 viability
O=C(CCc1ccccc1)NC(c1cccs1)c1cc(Cl)c2cccnc2c1O (configuration not stated)	13µM	i	16µM	nt	?
CCOC(=O)Cc1csc(NC(=O)c2csc3c2CCCC3)n1	i	i	18µM	i	i
Cc1ccc(S(=O)(=O)/N=C2\C=C(Nc3cccc(C(=O)O)c3)C(=O)c3ccccc32)c(C)c1	32µM	i	i	nt	i
CC(=O)c1cccc(NC(=O)C(C)n2c(=O)cc(C)c3c(C)nn(-c4ccccc4)c32)c1 (configuration not stated)	i	i	?	i	i
O=C(CSc1ncnc2ccccc12)c1ccco1	i	2.8µM	i	i	i
COc1cc(=O)n2c(c1C(=O)NCc1ccco1)CCN(Cc1ccc(F)cc1Cl)CC2	nt	nt	nt	i	nt
Cn1nnnc1Sc1ncnc2scc(-c3cc4ccccc4o3)c12	5.6µM	?	?	13µM	i
Cc1ccc(C(=O)NCCc2nnc3n2CCN(Cc2cc(C)cc(C)c2)CC3)cc1	nt	nt	nt	i	nt
COc1ccccc1NC(=O)c1cnc(SCC(=O)NCCc2ccccc2)n(C)c1=O	i	4.47µM	i	?	i
NC(c1csc(NC(=O)Nc2cccc(Cl)c2)n1)C1CCCCC1 (configuration not stated)	?	i	nt	28µM	nt
Cn1cnc([N+](=O)[O-])c1S(=O)(=O)Oc1cccc2ccccc12	?	i	?	16µM	?
COC(=O)CCCCC(CCSS/C(CCO)=C(\C)N(C=O)Cc1cnc(C)nc1N)SC(C)=O (configuration not stated)	i	nt	nt	i	nt
OC[C@H]1OC(O)C[C@@H](O)[C@H]1O (some centres not stated)	i	nt	nt	nt	nt
O=C(/C=C/c1ccc(F)cc1)NC(=S)NNC(=O)c1cnccn1	?	i	?	?	i
C=CC[N@@+]12CC[C@@]34c5ccccc5N5/C=C6/[C@H]7C[C@H]8[C@@]9(CC[N@@+]8(CC=C)C/C7=C/CO)c7ccccc7N(/C=C(/[C@@H](C[C@@H]31)/C(=C\CO)C2)[C@H]54)[C@@H]69	nt	nt	nt	i	nt
O=C(CCCOc1ccccc1)N1CCCCC1	11µM	i	?	i	i
O=C(Nc1ccc(F)cc1)Nc1csc2c1CCCC2	nt	i	?	nt	i
Cc1ncc2c(c1CNC(=O)c1ccc3c(c1)OCO3)CCN(C(=O)c1coc3c1C(=O)CCC3)C2	nt	nt	nt	i	nt
O=C(/C=C\c1ccccc1)NCC(=O)N/N=C/c1ccc(O)cc1O	18µM	i	?	i	i
S=c1[nH]nc(Cc2cccs2)n1-c1ccccc1Cl	i[11.3 µM]	i	16µM	i	i
FC(F)(F)c1ccccc1NC(=S)N1CCc2ccccc2C1	nt	i	?	?	i
CCOCCCNC(=O)/C(C#N)=C/c1ccc(Cl)c([N+](=O)[O-])c1	?	i	i	?	i
COc1cccc(N=c2oc3ccc(OC)cc3cc2-c2nc3ccccc3[nH]2)c1	?	i	?	?	13µM
COCc1c(C(=O)NC2CCCC2)cnn1-c1nccc(-c2cc(C)sc2C)n1	nt	nt	nt	i	nt
COc1ccc(C2=Nn3c(nnc3-c3ccc(OC)cc3OC)SC2)c(OC)c1	nt	nt	i	nt	i
SMILES	ATXN2 expr inh	Nrf2 ARE act	Nrf2 inh	S2 tox	A549 viability
CCOC(=O)c1cc(-c2ccccc2)n(CCC(=O)NCCc2ccc(C)cc2)c1C	nt	i	nt	nt	i
COc1cccc(N2CCN(c3ccc4nnc(CCC(=O)O)n4n3)CC2)c1	i	i	i	i	i
Cc1ccc(NC(=O)CSc2nc3nccnc3c(=O)n2CCc2c[nH]c3ccccc23)c(C)c1	nt	i	?	nt	i
CS(=O)(=O)c1ccc(CNC(=O)C2(C(F)(F)F)C/C(=C\Cc3ccccc3)CCCO2)cc1 (configuration not stated)	i	i	18µM!	i	i
O=C(Nc1ccc(N2CCN(C(=O)c3ccccc3)CC2)cc1)c1ccc2c(c1)OCO2	i	i	?	i	i
C(=C\c1nc(-c2ccncc2)no1)/c1ccccc1	i	?	?	i	i
CC(C)CC(=O)NC(=S)Nc1cccc(NC(=O)c2ccccc2)c1	nt	i	14.6µM	i	i
C=C1C(=O)[C@]23C[C@H]1CCC2[C@]1(C)C(=O)CC[C@@](C)(C(=O)O)C1C[C@@H]3O (some centres not stated)	8.9µM	?	nt	13µM	nt
CC(=O)c1ccccc1-c1ccc2c(c1)CC(CNC(=O)c1ccnc(Cl)c1)O2 (configuration not stated)	nt	nt	nt	i	nt
CCCC(=O)NC(c1cccs1)c1cc([N+](=O)[O-])c2cccnc2c1O (configuration not stated)	?	i	21µM	?	?
COc1ccc(C2(C(=O)Nc3cc(C)on3)CCOCC2)cc1	i	i	i	i	i
CC(=O)Nc1ccccc1OC1=N[S+](=O)([O-])c2ccccc21	nt	nt	i	nt	i
Cc1ccccc1C(=O)N1CCc2c(cnc(C)c2CNC(=O)c2ccc3c(c2)OCO3)C1	nt	nt	nt	i	nt
CCOC1(c2ccccc2)CC1C(=O)N/N=C/c1cccc([N+](=O)[O-])c1 (configuration not stated)	i	i	18.4µM	i	i
Cc1cc(C)cc(OCC(=O)N2N=C(c3cccnc3)CC2(O)C(F)(F)F)c1 (configuration not stated)	i	i[9.22 µM]	23µM	i	i
COc1ccc(C(=O)Nc2ccc3ncccc3c2)cc1	20µM	i	?	i	i
CC(C)OCCCNc1ncnc2c1[nH]c1ccccc12	i	i	12µM	?	i
COC(=O)c1nc(NC(=O)c2ccccc2Cl)n[nH]1	i	i	26µM	i	i
N=C(N)c1ccc(OCCCOc2ccc(C(=N)N)cc2Br)c(Br)c1	nt	nt	nt	i	nt
CCCN(C(=O)c1ccco1)c1nnc(-c2cccc(C)c2)s1	nt	10µM	?	i	i
CCOCCCNC(=O)c1[nH]c2cc(C)ccc2c1Sc1ccc(Cl)cc1	i	i	i	i	i
O=C(NCCNCCO)C1(C(F)(F)F)CC(CCc2ccccc2)CCCO1 (configuration not stated)	nt	nt	i	nt	i
Cc1cccc(N2CCN(c3ncnc4c3nc3n4CCCCC3)CC2C)c1 (configuration not stated)	nt	i	18µM	nt	16µM
CCCCNC(=S)NCCCN(Cc1ccc(Cl)c(Cl)c1)c1ccc(Br)cn1	nt	nt	?	nt	i
c1ccc(C(c2ccccc2)N2CCN(c3nc4ccccc4n4cnnc34)CC2)cc1	i	i	18.4µM	i	i
CCN(CC)C1CCN(C(=O)c2cnn(-c3ncc4c(n3)-c3ccccc3CCC4)c2COC)C1 (configuration not stated)	nt	nt	nt	i	nt

Source: PubChem BioAssay (National Center for Advancing Translational Sciences (NCATS))
